Measured values from PubChem BioAssay.

Biological target: Left-right determination factor 2 (Homo sapiens) (UniProt O00292)
Assay: small molecules binding LEFTY2 protein – biochemical, small-molecule microarray, 635 nm fluorescence scan, primary screen (AID 1110)
Conditions: higher = more signal

Chain of Left-right determination factor 2 (Homo sapiens) (O00292 whole entry, looked up): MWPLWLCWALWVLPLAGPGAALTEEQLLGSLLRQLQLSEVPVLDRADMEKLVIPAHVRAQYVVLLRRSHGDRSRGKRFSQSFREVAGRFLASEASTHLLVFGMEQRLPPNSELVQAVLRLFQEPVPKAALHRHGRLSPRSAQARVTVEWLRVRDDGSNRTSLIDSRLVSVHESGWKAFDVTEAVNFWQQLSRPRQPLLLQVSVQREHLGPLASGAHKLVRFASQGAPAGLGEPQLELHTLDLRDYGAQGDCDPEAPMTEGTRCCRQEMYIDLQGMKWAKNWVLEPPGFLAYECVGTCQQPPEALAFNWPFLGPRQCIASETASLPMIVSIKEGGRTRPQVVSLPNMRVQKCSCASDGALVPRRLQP

Structure (SMILES) | composite z-score
O=C(O)[C@@H]1[C@@H]2C(=O)N(c3ccccc3)C(=O)[C@@H]2C[C@@H]1Sc1ccccc1 | -0.603
COCCOC(=O)N1C(=O)[C@@]2(c3cc(C#CCNC(N)=O)ccc31)[C@H](C(N)=O)[C@H]1C(=O)O[C@H](c3ccccc3)[C@H](c3ccccc3)N1[C@@H]2c1ccccc1OCCO | 0.467
COC(=O)[C@@]1(Cc2ccc(OC)cc2)[C@H]2c3cc(C(=O)N4CCCC4)n(CCO)c3C[C@H]2CN1C(=O)c1ccccc1 | -0.352
C[N+](C)(C)CCCCCCNC(=O)[C@@H]1C[C@@H]2C(=O)N3CCC[C@H]3C(=O)N2[C@@H]1c1ccc(O)cc1 | 0.994
O=C1O[C@@H](c2ccccc2)[C@@H](c2ccccc2)N2[C@@H](c3ccc(O)cc3)[C@]3(C(=O)Nc4ccc(C#CCCO)cc43)[C@@H](C(=O)N3CCN(c4ncccn4)CC3)[C@H]12 | 0.787
CC(C)c1ccc(NN2C(C(O)c3ccc(F)cc3)C=CC3C(=O)N(c4ccccc4)C(=O)C32)cc1 (centres undefined) | 0.397
C[N+](C)(C)CCCC[C@@H]1NC(=O)[C@@H]2C[C@H](C(=O)NCCCCCCN)[C@H](c3cccc(OCCO)c3)N2C1=O | 0.676
Cc1ccc(S[C@]2(C(=O)NCC(F)(F)F)CC(=O)N(Cc3cc(C(F)(F)F)cc(C(F)(F)F)c3)[C@@H]2c2ccc(CO)cc2I)cc1 | -0.868
C=C[C@H]1C(C(=O)OCC)=CC[C@@H](c2ccccc2)N1S(=O)(=O)c1ccc(C)cc1 | 0.0641
CCCCN1CC=CC23O[C@@H]4/C=C\CCCOC(=O)C4[C@H]2C(=O)N(CCO)[C@@H]3C1=O (some centres undefined) | -1.51
CCCCN1CC=CC23O[C@@H]4/C=C\CCC(C)OC(=O)C4[C@H]2C(=O)N(CCCO)[C@@H]3C1=O (some centres undefined) | -0.949
O=C(NCc1ccc(F)cc1)[C@H]1C[C@H]2C(=O)NCC(=O)N2[C@H]1c1ccc(O)cc1 | 0.887
CCOC(=O)C[C@H]1[C@H](OC(=O)Cc2ccc3c(c2)OCO3)[C@@H](NC(=O)c2ccc3ccccc3n2)c2cc(OCCCO)ccc2N1C(=O)c1ccccc1 | -0.0499
COc1cc2c(cc1O)C(C1CC1)N(C)CC2 (centres undefined) | -0.893
COC(=O)C1=CC(CCCO)=CC(c2cccs2)N(Cc2cccc(OC(F)(F)F)c2)C=C1C(=O)OC (centres undefined) | 0.151
COCCCNC(=O)[C@@]1(Sc2ccc(C)cc2)CC(=O)N(C2Cc3ccccc3C2)[C@@H]1c1ccc(CO)cc1 | -1.15
CN(C)c1ccc(C(O)C2C=CC3C(=O)NC(=O)C3N2Nc2ccccn2)cc1 (centres undefined) | 0.883
COc1ccccc1CN1C(=O)c2ccccc2[C@](Cc2ccccc2I)(C(=O)O)[C@@H]1c1ccc(CO)cc1 | 0.717
CC(C)N1CC=CC23O[C@@H]4C=CCCOC(=O)C4[C@H]2C(=O)N(CCCO)[C@@H]3C1=O (some centres undefined) | -0.539
COc1ccc(C(=O)Nc2ccc(CN3C(=O)[C@]4(O[C@H](CC(=O)N5Cc6ccccc6C[C@H]5CO)[C@@H]([Si](C)(C)c5ccc(OC)cc5)[C@@H]4C)c4ccccc43)cc2)cc1 | 0.575
Cn1cccc1C(O)C1C=CC2C(=O)N(c3ccccc3)C(=O)C2N1Nc1ccccc1 (centres undefined) | 0.739
CCOC(=O)C[C@H]1[C@H](OC(=O)c2cc3ccccc3oc2=O)[C@@H](NC(=O)CC(C)C)c2cc(OCCCO)ccc2N1C(=O)c1ccc2ccccc2n1 | 0.643
CC[C@@H]1C=C(C(=O)O)[C@H](c2ccccc2)N1S(=O)(=O)c1ccc(C)cc1 | 0.0801
C=CC[C@@H](OC(=O)Nc1ccc(SC)cc1)c1ccc(O)c(F)c1 | -0.28

Biological target: Calmodulin-1 (Homo sapiens) (UniProt P0DP23)
Assay: small molecules binding calmodulin-1 with EGTA – biochemical, small-molecule microarray, Cy5-labelled CALM1, profiling panel (AID 1111);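 also: labelled calmodulin applied in Tris saline Tween buffer holding calcium plus EGTA and DTT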
Conditions: Cy5-CALM1 binding fluorescence, higher = more signal

Structure (SMILES) | composite z-score
C[C@@H]1NC(=O)[C@@H](Cc2ccccc2)NC(=O)[C@@]23C(=O)N[C@@H](Cc4ccccc4)C2[C@H](C)[C@@]2(C)O[C@H]2C3/C=C/C/C=C\CNC1=O (some centres undefined) | -0.744
COc1cccc(C)c1NC(=O)O[C@H]1[C@H](OC(=O)Nc2ccc3c(c2)OCO3)[C@@H](OC(=O)Nc2ccc3c(c2)OCO3)[C@@H](OC)O[C@@H]1CO | 0.108
C=C(COC)/C(=C/C[C@H](OC(=O)c1ccncc1)c1ccc(CO)o1)c1cnc2ccccc2c1 | -0.0747
CC(C)=C1C(=O)C(c2ccccc2)=C2CN3C(=O)N(CCc4ccccc4)C(=O)[C@]3(Cc3ccc(C(F)(F)F)cc3)[C@H]21 | 1.66
CCCCNC(=O)c1ccc(C#CC(C)(C)C)c(OC(C)=O)c1 | 0.0614
C=CCC(OC(C)=O)[C@@H]1[C@@H](N(Cc2cccc3ccccc23)C(=O)Cc2ccc(OC)cc2)c2cc(OCCCO)ccc2N1C(=O)c1ccc(-c2ccccc2)cc1 (some centres undefined) | -0.228
COc1cc(NN2C(C(O)c3ccc(N(C)C)cc3)C=CC3C(=O)N(c4ccccc4)C(=O)C32)cc(OC)c1OC (centres undefined) | 0.68
CCCC[C@@H](O)C1=C(COC)C[C@H]2C(=O)N(C)C(=O)[C@H]2[C@H]1CO | -0.419
CC1CC/C=C\[C@H]2OC34C=CCN(c5ccc6ccccc6c5)C(=O)[C@H]3N(CCCO)C(=O)[C@@H]4C2C(=O)O1 (some centres undefined) | -0.568
CC(C)C(CO)N1C(=O)[C@@H]2[C@H]3C(=O)OCC=C[C@H]3OC23C=CCN(c2ccc(Cl)cc2)C(=O)[C@@H]13 (some centres undefined) | -0.871
CCCN1C(=O)[C@@]2(Cc3ccccc31)N=C(c1ccc(OCCCO)cc1)O[C@H]2c1ccccc1 | 0.354
O=C(O)[C@@H]1[C@@H]2C(=O)N(c3ccccc3)C(=O)[C@@H]2C[C@@H]1Sc1ccccc1 | 0.172
COCCOC(=O)N1C(=O)[C@@]2(c3cc(C#CCNC(N)=O)ccc31)[C@H](C(N)=O)[C@H]1C(=O)O[C@H](c3ccccc3)[C@H](c3ccccc3)N1[C@@H]2c1ccccc1OCCO | 0.318
COC(=O)[C@@]1(Cc2ccc(OC)cc2)[C@H]2c3cc(C(=O)N4CCCC4)n(CCO)c3C[C@H]2CN1C(=O)c1ccccc1 | 0.841
C[N+](C)(C)CCCCCCNC(=O)[C@@H]1C[C@@H]2C(=O)N3CCC[C@H]3C(=O)N2[C@@H]1c1ccc(O)cc1 | -0.31
O=C1O[C@@H](c2ccccc2)[C@@H](c2ccccc2)N2[C@@H](c3ccc(O)cc3)[C@]3(C(=O)Nc4ccc(C#CCCO)cc43)[C@@H](C(=O)N3CCN(c4ncccn4)CC3)[C@H]12 | -0.587
CC(C)c1ccc(NN2C(C(O)c3ccc(F)cc3)C=CC3C(=O)N(c4ccccc4)C(=O)C32)cc1 (centres undefined) | 1.24
C[N+](C)(C)CCCC[C@@H]1NC(=O)[C@@H]2C[C@H](C(=O)NCCCCCCN)[C@H](c3cccc(OCCO)c3)N2C1=O | 2.6

Structure (SMILES) | composite z-score
Cc1ccc(S[C@]2(C(=O)NCC(F)(F)F)CC(=O)N(Cc3cc(C(F)(F)F)cc(C(F)(F)F)c3)[C@@H]2c2ccc(CO)cc2I)cc1 | -0.364
C=C[C@H]1C(C(=O)OCC)=CC[C@@H](c2ccccc2)N1S(=O)(=O)c1ccc(C)cc1 | 0.577
CCCCN1CC=CC23O[C@@H]4/C=C\CCCOC(=O)C4[C@H]2C(=O)N(CCO)[C@@H]3C1=O (some centres undefined) | -0.343
CCCCN1CC=CC23O[C@@H]4/C=C\CCC(C)OC(=O)C4[C@H]2C(=O)N(CCCO)[C@@H]3C1=O (some centres undefined) | -0.0083
O=C(NCc1ccc(F)cc1)[C@H]1C[C@H]2C(=O)NCC(=O)N2[C@H]1c1ccc(O)cc1 | -0.449
CCOC(=O)C[C@H]1[C@H](OC(=O)Cc2ccc3c(c2)OCO3)[C@@H](NC(=O)c2ccc3ccccc3n2)c2cc(OCCCO)ccc2N1C(=O)c1ccccc1 | 0.179
COc1cc2c(cc1O)C(C1CC1)N(C)CC2 (centres undefined) | -1.01
COC(=O)C1=CC(CCCO)=CC(c2cccs2)N(Cc2cccc(OC(F)(F)F)c2)C=C1C(=O)OC (centres undefined) | 2.05
COCCCNC(=O)[C@@]1(Sc2ccc(C)cc2)CC(=O)N(C2Cc3ccccc3C2)[C@@H]1c1ccc(CO)cc1 | -0.176
CN(C)c1ccc(C(O)C2C=CC3C(=O)NC(=O)C3N2Nc2ccccn2)cc1 (centres undefined) | -0.365
COc1ccccc1CN1C(=O)c2ccccc2[C@](Cc2ccccc2I)(C(=O)O)[C@@H]1c1ccc(CO)cc1 | 1.36
CC(C)N1CC=CC23O[C@@H]4C=CCCOC(=O)C4[C@H]2C(=O)N(CCCO)[C@@H]3C1=O (some centres undefined) | -0.544
COc1ccc(C(=O)Nc2ccc(CN3C(=O)[C@]4(O[C@H](CC(=O)N5Cc6ccccc6C[C@H]5CO)[C@@H]([Si](C)(C)c5ccc(OC)cc5)[C@@H]4C)c4ccccc43)cc2)cc1 | 0.301
Cn1cccc1C(O)C1C=CC2C(=O)N(c3ccccc3)C(=O)C2N1Nc1ccccc1 (centres undefined) | 1.69
CCOC(=O)C[C@H]1[C@H](OC(=O)c2cc3ccccc3oc2=O)[C@@H](NC(=O)CC(C)C)c2cc(OCCCO)ccc2N1C(=O)c1ccc2ccccc2n1 | -0.134
CC[C@@H]1C=C(C(=O)O)[C@H](c2ccccc2)N1S(=O)(=O)c1ccc(C)cc1 | 1.6
C=CC[C@@H](OC(=O)Nc1ccc(SC)cc1)c1ccc(O)c(F)c1 | -0.818
